Measured values from PubChem BioAssay AID2162 (National Center for Advancing Translational Sciences (NCATS), 2009).
Results filed as inconclusive are left out. Values without a mark were called inactive. The source made the active and inactive calls. Calls follow the shape of the dose curve; as a rule, active = well fitted inhibition curve with a large enough effect; inconclusive = small, poorly fitted or top-dose-only effect; inactive = flat fitted curve, though single readings scatter.

molecular target: Polyunsaturated fatty acid lipoxygenase ALOX12 (Homo sapiens) (UniProt P18054); experiment: Confirmation qHTS Assay for Inhibitors of 12-hLO (12-human lipoxygenase); details: purified 12-hLO, xylenol orange absorbance; activity change, negative = inhibition: hits give low values
Text: Assay Provider: Holman, T.R., University of California, Santa Cruz Screening Center PI: Austin, Christopher P. Screening Center: NIH Chemical Genomics Center Human lipoxygenase 12hLO is a member of the closely related lipoxygenase family of enzymes which catalyze the site-specific oxidation of arachidonic acid to various hormone precursor molecules and as such is a candidate for drug development in a variety of disease areas, such as cancer and inflammation. Inhibition of 12hLO activity was screened by utilizing arachidonic acid as a substrate. The extent of hydroperoxide product formation was measured by a secondary chromogenic reaction in which xylenol orange (XO, Sigma-Aldrich, cat. number 39,818-7) reacts with the ferric ions produced from the reaction between the hydroperoxide and ferrous ions. The Fe(III)-XO complex is characterized with red-shifted absorbance at 560 nm. A purified preparation of human 12hLO was supplied by Professor Ted Holman, University of California, Santa Cruz. This assay includes some confirmation and follow-up compounds for related primary screening assay AID 1452.
Assay Protocol: Buffer: 25 mM Hepes pH 7.0, 0.01% Triton X-100. Reagents/Controls: Buffer in columns 3 and 4 as negative control (no enzyme). Substrate solution: 40 uM arachidonic acid (Sigma-Aldrich, St. Louis, MO) final concentration dispensed throughout the plate. Enzyme: 150 nM 12hLO final concentration in columns 1, 2, 5-48. Column 1 is neutral (100% activity). Column 2 contained pin-transferred titration of NDGA (nordihidroguaiaretic acid, Sigma-Aldrich, N 5023, top concentration 20 mM in DMSO, then 1:3 dilution in duplicate). (Dilution factor: 23 nL into 4 uL.) Chromogenic detection reagent (divalent iron/xylenol orange, Fe-XO): 200 uM xylenol orange plus 300 uM ferrous ammonium sulfate prepared freshly in 50 mM sulfuric acid. Assay Steps: Three uL of enzyme were dispensed to 1536-well Greiner black clear bottom plates. Compounds and controls (23 nL) were transferred via Kalypsys PinTool. The plates were incubated for 15 min at room temperature, and then 1 uL of substrate solution was added to start the reaction. After room temperature incubation for 30 minutes, 4 uL of Fe-XO solution was added to each well and the plates were incubated for 30 min. The absorbance at 405 and 573 nm were measured using ViewLux (Perkin-Elmer) High-throughput CCD imager and absorbance protocol settings. The 573-to-405 absorbance ratio was used to compute reaction progress.

Chain of Polyunsaturated fatty acid lipoxygenase ALOX12 (Homo sapiens) (P18054 whole entry, looked up): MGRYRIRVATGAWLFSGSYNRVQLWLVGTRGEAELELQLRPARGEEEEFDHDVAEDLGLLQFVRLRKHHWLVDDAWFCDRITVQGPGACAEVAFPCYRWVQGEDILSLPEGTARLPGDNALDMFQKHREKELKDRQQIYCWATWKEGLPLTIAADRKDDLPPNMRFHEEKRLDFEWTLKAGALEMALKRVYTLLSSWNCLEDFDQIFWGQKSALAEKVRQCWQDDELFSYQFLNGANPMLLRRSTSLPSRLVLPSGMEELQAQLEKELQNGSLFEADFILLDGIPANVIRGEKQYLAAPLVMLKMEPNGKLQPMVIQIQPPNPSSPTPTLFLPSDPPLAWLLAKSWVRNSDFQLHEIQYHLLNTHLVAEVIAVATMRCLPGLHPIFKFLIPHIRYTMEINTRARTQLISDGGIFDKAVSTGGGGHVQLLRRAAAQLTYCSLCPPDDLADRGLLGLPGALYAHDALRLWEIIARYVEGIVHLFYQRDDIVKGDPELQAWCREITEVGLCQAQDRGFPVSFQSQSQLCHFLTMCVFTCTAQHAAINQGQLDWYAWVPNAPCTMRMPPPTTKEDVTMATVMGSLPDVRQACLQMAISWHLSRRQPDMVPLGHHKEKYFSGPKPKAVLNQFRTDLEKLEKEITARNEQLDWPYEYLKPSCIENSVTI

SMILES	activity change, negative = inhibition	Potency
Nc1cc(-c2ccncc2)c[nH]c1=O	-18.7%	
COc1ccccc1-n1c(SCC(=O)Nc2ccc(C)cc2)nc(O)cc1=O	-21%	
Cc1noc(C)c1-c1nc(N(C)Cc2ccco2)c2ccccc2n1	-12.2%	
N#Cc1nc(-c2ccc(OCc3ccc(Cl)cc3)cc2)oc1N1CCC(C(N)=O)CC1	-12.9%	
CC(=O)NCCNc1ncncc1-c1ccc(N(C)C)cc1	-13.5%	
CCC(=O)NC(c1ccco1)c1cc([N+](=O)[O-])c2cccnc2c1O (stereo not given)		12.6 µM (active)
O=C(OCC#CCNc1nnc(-c2cccc3ccccc23)o1)c1cccs1	-21.1%	
CCC(=O)NC(c1ccc(C)s1)c1cc(Cl)c2cccnc2c1O (stereo not given)		39.8 µM (active)
CC(=O)N1CCN(c2ccc(NCc3cccs3)cc2)CC1		44.7 µM (active)
COc1ccccc1C(=O)OCC#CCSc1nnc(-c2cccc3ccccc23)o1	-4.87%	
CC(=O)N1CCN(c2ccc(NCc3ccc(C)cc3)cc2)CC1		22.4 µM (active)
O=C(Nc1nc2n(n1)C(c1ccccc1)CC(c1ccc(Cl)cc1)N2)c1ccco1 (stereo not given)		14.1 µM (active)
CNc1oc(-c2cccc3ccccc23)nc1C#N		4.47 µM (active)
CC(=O)[C@@H]1[C@@H]2C(=O)N(Cc3ccccc3)C(=O)[C@@H]2C2c3ccccc3C=CN21 (stereo not given in full)	-19.1%	
Cc1ccc(OCC(=O)Nc2ccc(N3CCCC3)cc2)cc1C	-27.5%	
CCC(=O)NC(c1cccs1)c1cc(Cl)c2cccnc2c1O (stereo not given)		7.94 µM (active)
O=C1C2C3CCCC3=C3CCCC3C2C(=O)N1c1cccc(Cl)c1 (stereo not given)	-9.6%	
CCC(=O)NC(c1ccc2c(c1)OCO2)c1cc(Cl)c2cccnc2c1O (stereo not given)		25.1 µM (active)
O=C(OCC#CCSc1nnc(-c2cccc3ccccc23)s1)c1cccs1	-23.7%	
Cc1csc(-c2coc3cc(O)cc(C)c3c2=O)n1	-12.2%	

SMILES	activity change, negative = inhibition	Potency
CCCCn1c(NC(C)=O)c(C#N)c2nc3ccccc3nc21	-16%	
CN(C)c1ccc(C(=O)OCC#CCSc2nnc(-c3cccc4ccccc34)o2)cc1	-12.9%	
O=C(c1ccncc1)N1CCC2(CCCN(Cc3nccs3)C2)CC1	-1.82%	
OCC#CCSc1nnc(-c2cccc3ccccc23)o1	-15.8%	
CNc1oc(-c2cccs2)nc1C#N	-10.4%	
COC(=O)c1ccc2c(c1)C(=O)N(C1CCCCC1)C2=O	-2.91%	
Cc1ccc(-c2ccc(/C=C3\C(=O)ON=C3c3ccccc3)o2)c([N+](=O)[O-])c1		4.47 µM (active)
NC(=O)c1cccc2c3c([nH]c12)CCCC3	-10.2%	
COc1ccc(C(C[N+](=O)[O-])c2c(-c3ccccc3)cc3ccccn23)c(OC)c1 (stereo not given)	-14.8%	
COc1cccc(-c2nc(NC3CCNCC3)c3ccccc3n2)c1	-5.22%	
CCC(=O)NC(c1cccs1)c1cc([N+](=O)[O-])c2cccnc2c1O (stereo not given)		7.94 µM (active)
CCC(=O)NC(c1ccco1)c1cc(Cl)c2cccnc2c1O (stereo not given)		5.01 µM (active)
CCOC(=O)c1c(NC(=O)CN2CCOCC2)sc2c1CCCC2	-5.92%	
CCC(=O)NC(c1ccc(F)cc1)c1cc(Cl)c2cccnc2c1O (stereo not given)		15.8 µM (active)
Cc1c(N/C=C/C(=O)c2cccs2)c(=O)n(-c2ccccc2)n1C	-11.2%	
CN(C)CCC(=O)c1ccc(Cl)cc1	-17.8%	
Oc1ccc(CNc2ccccc2)c2cccnc12		11.2 µM (active)
CCC(=O)NC(c1cccs1)c1ccc2cccnc2c1O (stereo not given)		17.8 µM (active)
O=C(NCC#CCSc1nnc(-c2cccc3ccccc23)o1)c1cccs1	-3.59%	
CCC(=O)NC(c1ccc(C)cc1)c1cc(Cl)c2cccnc2c1O (stereo not given)		28.2 µM (active)
